Our source for the composite z-score and z-score values is PubChem BioAssay.

The source made the active and inactive calls.

Assay [1] deals with PRMT1 (protein arginine N-methyltransferase 1). As to the kind of experiment: small molecules binding arginine methyltransferase PRMT1 – biochemical, small-molecule microarray, 635 nm fluorescence, primary screen (AID 1088).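 Also: binding of Prmt1 protein to compounds spotted on small-molecule microarray slides.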 The note with it: higher = more signal.
A short description of assay [2]: growth effects on S. cerevisiae YJM789 – YJM789 clinical isolate, OD600, 24 h, basal, primary screen (AID 1089).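 Also: growth of clinical yeast isolate S. cerevisiae YJM 789 seeded 1000 cells per well; test concentration not given here.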 The note with it: higher = more signal, called active from +8 up or from −8 down.
Assay [3] in a line: S. pombe growth modifiers, basal conditions – strain 972, OD600, 24 h, no modulator, primary screen (AID 1090).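 Also: basal condition with compound alone and no growth modifier present; test concentration not given here.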 The note with it: S. pombe 972 growth, higher = more signal, called active from +8 up or from −8 down.
Assay [4] in a line: budding yeast growth modifiers under rapamycin – strain BY4716, OD600, 96 h, primary screen (AID 1091). Also: test concentration not given here. The note with it: S. cerevisiae BY4716 + rapamycin, higher = more signal, called active from +8 up or from −8 down.
Assay [5] deals with Torsin-1A-interacting protein 2 (Homo sapiens) (UniProt Q8NFQ8). Kind of assay: small molecules binding lysate-expressed LULL1 – cell lysate, human LULL1 lysate, 635/667 nm fluorescence, primary screen (AID 1092).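 Also: probe is lysate of COS7 cells overexpressing human LULL1; score merges per-feature 667 nm fluorescence with signal-to-noise.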 The note with it: small-molecule microarray, hLULL1 lysate binding, 635 nm fluorescence; higher = more signal.
Torsin-1A-interacting protein 2 (Homo sapiens), sequence (Q8NFQ8 whole entry, looked up): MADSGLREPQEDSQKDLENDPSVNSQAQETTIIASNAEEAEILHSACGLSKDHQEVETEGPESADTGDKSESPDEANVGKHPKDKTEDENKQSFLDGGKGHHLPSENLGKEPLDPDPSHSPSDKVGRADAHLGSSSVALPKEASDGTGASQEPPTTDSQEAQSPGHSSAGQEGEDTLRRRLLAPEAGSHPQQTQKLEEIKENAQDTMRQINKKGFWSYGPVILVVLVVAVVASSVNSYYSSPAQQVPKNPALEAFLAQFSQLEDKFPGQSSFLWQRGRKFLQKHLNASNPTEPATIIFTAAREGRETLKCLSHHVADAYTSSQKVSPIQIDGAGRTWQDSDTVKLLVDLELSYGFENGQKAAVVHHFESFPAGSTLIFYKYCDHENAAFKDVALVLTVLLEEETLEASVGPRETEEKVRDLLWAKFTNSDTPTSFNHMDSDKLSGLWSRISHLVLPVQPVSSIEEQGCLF
The nature of assay [6]: optical density change of DRC41 E. coli – strain DRC41, OD650, 24 h, E. coli filamentation project, primary screen (AID 1093).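 Also: MC1000 strain lacking acrAB efflux and sulA so SOS filamentation is blocked; test concentration not given here.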 The note with it: E. coli DRC41 growth, higher = more signal, called active from +8 up or from −8 down.
The nature of assay [7]: probe aLefty2 binding to arrayed compounds – biochemical, biotinylated probe, 635/667 nm fluorescence, primary screen (AID 1094).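 Also: score merges spot fluorescence near 667 nm with spot signal-to-noise ratio.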 The note with it: small-molecule microarray, higher = more signal.
The test system of assay [8] is Noggin (protein binding on small-molecule microarray). Kind of assay: small molecules binding Noggin protein – biochemical, 635/667 nm fluorescence, primary screen (AID 1095).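 Also: score merges 667 nm feature fluorescence with signal to noise over triplicate slides.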 The note with it: 635 nm fluorescence, higher = more signal.
For assay [9], the target named is Neurogenic locus notch homolog protein 3 (Homo sapiens) (UniProt Q9UM47). Kind of assay: small molecules binding NOTCH3 protein – biochemical, 635/667 nm fluorescence, primary screen (AID 1096). The note with it: small-molecule microarray, 635 nm fluorescence, higher = more signal.
Neurogenic locus notch homolog protein 3 (Homo sapiens), sequence (Q9UM47 whole entry, looked up): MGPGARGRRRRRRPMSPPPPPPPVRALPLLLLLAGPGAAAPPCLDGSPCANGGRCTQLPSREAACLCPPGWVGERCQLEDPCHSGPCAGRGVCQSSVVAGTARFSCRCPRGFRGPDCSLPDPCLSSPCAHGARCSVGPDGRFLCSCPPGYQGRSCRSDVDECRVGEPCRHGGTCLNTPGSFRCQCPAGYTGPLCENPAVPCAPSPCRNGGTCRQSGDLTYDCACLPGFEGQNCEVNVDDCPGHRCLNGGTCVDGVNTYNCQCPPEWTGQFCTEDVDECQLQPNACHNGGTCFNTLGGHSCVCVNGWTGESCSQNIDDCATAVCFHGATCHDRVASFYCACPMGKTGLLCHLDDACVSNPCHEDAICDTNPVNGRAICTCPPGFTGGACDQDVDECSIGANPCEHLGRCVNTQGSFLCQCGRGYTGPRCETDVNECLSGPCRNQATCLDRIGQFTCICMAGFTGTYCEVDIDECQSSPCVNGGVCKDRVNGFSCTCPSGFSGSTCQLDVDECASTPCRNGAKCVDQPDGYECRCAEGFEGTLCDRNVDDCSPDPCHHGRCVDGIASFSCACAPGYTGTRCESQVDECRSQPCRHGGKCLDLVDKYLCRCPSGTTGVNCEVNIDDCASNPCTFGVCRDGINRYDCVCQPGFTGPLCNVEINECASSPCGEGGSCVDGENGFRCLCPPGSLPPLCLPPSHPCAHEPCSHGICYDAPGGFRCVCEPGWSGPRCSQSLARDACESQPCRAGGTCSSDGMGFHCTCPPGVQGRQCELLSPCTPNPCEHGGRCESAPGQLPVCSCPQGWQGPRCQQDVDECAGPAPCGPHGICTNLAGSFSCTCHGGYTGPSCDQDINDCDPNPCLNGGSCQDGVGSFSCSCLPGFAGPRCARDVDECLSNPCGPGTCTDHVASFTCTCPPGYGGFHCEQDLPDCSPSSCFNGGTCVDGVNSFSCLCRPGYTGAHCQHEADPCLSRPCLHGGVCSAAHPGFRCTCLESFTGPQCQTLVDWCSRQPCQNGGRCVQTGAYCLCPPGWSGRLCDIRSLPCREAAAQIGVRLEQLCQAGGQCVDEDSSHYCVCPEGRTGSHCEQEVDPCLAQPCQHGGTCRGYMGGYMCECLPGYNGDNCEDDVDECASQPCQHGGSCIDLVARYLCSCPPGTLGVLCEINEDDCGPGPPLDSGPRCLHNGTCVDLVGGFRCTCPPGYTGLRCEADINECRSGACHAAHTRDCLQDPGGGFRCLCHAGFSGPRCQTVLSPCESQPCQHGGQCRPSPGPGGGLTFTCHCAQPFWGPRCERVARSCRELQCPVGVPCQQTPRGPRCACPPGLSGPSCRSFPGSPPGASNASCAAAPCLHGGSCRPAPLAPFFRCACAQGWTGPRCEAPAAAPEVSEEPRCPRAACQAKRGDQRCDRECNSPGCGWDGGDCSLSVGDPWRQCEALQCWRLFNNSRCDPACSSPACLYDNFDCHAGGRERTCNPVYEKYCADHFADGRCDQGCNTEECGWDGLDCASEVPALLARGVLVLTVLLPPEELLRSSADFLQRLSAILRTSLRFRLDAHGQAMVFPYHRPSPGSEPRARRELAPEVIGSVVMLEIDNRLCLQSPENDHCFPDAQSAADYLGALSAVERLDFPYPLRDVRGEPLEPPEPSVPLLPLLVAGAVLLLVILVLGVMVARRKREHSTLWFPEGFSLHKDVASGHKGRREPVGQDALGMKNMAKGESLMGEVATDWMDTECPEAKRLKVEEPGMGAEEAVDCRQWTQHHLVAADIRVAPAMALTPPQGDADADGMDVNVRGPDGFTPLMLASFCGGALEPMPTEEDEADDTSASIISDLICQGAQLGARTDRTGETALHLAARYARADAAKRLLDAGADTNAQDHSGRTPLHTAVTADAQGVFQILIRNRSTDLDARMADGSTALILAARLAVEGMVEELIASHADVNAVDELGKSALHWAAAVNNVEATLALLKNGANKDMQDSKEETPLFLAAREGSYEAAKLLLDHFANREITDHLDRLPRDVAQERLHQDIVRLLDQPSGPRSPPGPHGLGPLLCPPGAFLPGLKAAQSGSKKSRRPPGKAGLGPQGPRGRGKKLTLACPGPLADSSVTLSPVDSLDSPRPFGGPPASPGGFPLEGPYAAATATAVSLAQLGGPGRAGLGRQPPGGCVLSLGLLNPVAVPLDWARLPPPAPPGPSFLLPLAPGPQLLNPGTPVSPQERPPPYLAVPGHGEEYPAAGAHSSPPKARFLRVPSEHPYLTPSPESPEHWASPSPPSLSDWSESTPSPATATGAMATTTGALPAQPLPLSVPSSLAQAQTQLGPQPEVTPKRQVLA
The nature of assay [10]: probe aEGFR binding to arrayed compounds – biochemical, biotinylated probe, 635/667 nm fluorescence, primary screen (AID 1097).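 Also: probe is a biotinylated anti-EGFR antibody binding compounds printed on slides; score combines fluorescence near 667 nm and signal to noise of each spot.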 The note with it: small-molecule microarray, higher = more signal.
The test system of assay [11] is Plasmodium falciparum Sir2 (PF13_0152, Sir2A). As to the kind of experiment: Plasmodium falciparum Sir2A binding compounds – biochemical, small-molecule microarray, 635 nm fluorescence, primary screen (AID 1098).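 Also: score merges spot fluorescence intensity with its signal-to-noise ratio.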 The note with it: fluorescence 635 nm, higher = more signal.
Assay [12] is described as follows: probe aDKK1 binding to arrayed compounds – biochemical, biotinylated probe, 635/667 nm fluorescence, primary screen (AID 1099).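 Also: score merges 667nm spot fluorescence with signal to noise across triplicate slides; reference of the scale not given here.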 The note with it: small-molecule microarray, higher = more signal.
Assay [13] in a line: probe aCHRDL2 binding to arrayed compounds – biochemical, biotinylated probe, 635/667 nm fluorescence, primary screen (AID 1100). The note with it: small-molecule microarray, higher = more signal.
Assay [14] is described as follows: change in splice reporter luminescence, either direction, cell-based, HEK293, spliceosome inhibition project, primary screen (AID 1101).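 Also: HEK293 cells carrying a splicing-competent luciferase reporter gene; test concentration not given here.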 The note with it: HEK293 splicing luciferase reporter, 24 h, higher = more signal, called active from +8 up or from −8 down. In general terms: Reporter assays use an easily measured gene product as a stand-in for the process of interest.

Assay [15] deals with Fibroblast growth factor 10 (Homo sapiens) (UniProt O15520). Kind of assay: compounds binding fibroblast growth factor 10 – biochemical, small-molecule microarray, 635 nm fluorescence, primary screen (AID 1102). The note with it: FGF10 binding, fluorescence 635 nm, higher = more signal.
Fibroblast growth factor 10 (Homo sapiens), sequence (O15520 whole entry, looked up): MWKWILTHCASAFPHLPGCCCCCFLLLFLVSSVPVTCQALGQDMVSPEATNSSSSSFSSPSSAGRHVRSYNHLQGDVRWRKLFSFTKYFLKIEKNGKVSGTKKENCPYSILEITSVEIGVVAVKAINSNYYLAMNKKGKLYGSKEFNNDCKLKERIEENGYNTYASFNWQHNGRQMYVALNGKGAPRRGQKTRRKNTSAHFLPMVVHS
The test system of assay [16] is glycogen synthase kinase-3 (GSK3A per assay name; protocol says GSK3B). Kind of assay: compounds binding glycogen synthase kinase-3 – biochemical, small-molecule microarray, 635 nm fluorescence, GSK3A, primary screen (AID 1103). Also: the record names both GSK3A and GSK3B. The note with it: fluorescence 635 nm, higher = more signal.
Assay [17] deals with Epidermal growth factor receptor (Homo sapiens) (UniProt P00533). Kind of assay: compounds binding epidermal growth factor receptor – biochemical, small-molecule microarray, 635 nm fluorescence, primary screen (AID 1104).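 Also: score merges 667 nm emission intensity with spot signal to noise over triplicate slides.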 The note with it: EGFR binding, higher = more signal.
Epidermal growth factor receptor (Homo sapiens), sequence (P00533 whole entry, looked up): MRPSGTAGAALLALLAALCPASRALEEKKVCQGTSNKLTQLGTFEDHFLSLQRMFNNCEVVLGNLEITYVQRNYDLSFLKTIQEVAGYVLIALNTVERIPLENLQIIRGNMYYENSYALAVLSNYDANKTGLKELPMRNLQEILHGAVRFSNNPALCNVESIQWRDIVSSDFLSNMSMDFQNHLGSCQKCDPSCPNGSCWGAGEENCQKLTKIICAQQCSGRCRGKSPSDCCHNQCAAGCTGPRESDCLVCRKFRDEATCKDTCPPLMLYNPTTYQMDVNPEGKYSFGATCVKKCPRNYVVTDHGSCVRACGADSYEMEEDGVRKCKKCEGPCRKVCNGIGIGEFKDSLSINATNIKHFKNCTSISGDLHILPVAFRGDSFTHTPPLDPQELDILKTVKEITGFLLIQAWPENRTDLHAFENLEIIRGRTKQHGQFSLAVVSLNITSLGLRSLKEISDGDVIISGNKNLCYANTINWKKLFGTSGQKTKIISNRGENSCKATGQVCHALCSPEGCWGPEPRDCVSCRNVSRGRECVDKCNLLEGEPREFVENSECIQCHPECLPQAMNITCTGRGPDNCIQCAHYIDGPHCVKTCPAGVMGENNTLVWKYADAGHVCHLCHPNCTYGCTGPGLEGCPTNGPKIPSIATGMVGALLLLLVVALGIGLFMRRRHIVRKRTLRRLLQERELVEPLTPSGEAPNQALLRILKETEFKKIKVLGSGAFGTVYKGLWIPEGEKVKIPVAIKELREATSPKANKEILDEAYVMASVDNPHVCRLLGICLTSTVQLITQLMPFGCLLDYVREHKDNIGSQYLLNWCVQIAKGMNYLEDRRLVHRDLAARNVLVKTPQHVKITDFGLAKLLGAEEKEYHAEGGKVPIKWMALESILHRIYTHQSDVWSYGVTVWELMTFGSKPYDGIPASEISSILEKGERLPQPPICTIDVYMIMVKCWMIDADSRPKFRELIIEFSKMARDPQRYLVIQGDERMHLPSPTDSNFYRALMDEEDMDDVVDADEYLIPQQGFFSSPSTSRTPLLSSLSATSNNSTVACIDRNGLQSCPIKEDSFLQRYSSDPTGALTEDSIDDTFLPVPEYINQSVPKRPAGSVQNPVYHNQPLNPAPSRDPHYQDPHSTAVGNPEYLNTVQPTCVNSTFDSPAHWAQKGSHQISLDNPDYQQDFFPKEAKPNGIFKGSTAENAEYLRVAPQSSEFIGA
The target of assay [18] is Follistatin-related protein 3 (Homo sapiens) (UniProt O95633). Kind of assay: compounds binding follistatin-related protein 3 – biochemical, small-molecule microarray, 635 nm fluorescence, primary screen (AID 1105).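 Also: score merges emission near 667 nm and signal to noise per printed spot across three slides.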 The note with it: FSTL3 binding, higher = more signal.
Follistatin-related protein 3 (Homo sapiens), sequence (O95633 whole entry, looked up): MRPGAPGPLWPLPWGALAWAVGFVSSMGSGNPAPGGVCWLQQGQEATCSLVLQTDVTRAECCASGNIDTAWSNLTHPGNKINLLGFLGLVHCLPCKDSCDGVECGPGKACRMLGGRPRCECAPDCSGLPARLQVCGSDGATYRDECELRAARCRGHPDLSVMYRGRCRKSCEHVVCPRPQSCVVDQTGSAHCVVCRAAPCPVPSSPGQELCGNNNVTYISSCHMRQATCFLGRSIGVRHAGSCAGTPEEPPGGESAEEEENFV
Assay [19] deals with Dickkopf-related protein 1 (Homo sapiens) (UniProt O94907). Kind of assay: small molecules binding DKK1 protein – biochemical, small-molecule microarray, 635 nm fluorescence scan, primary screen (AID 1106).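 Also: score merges emission near 667 nm with signal to noise over three replicate slides.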 The note with it: higher = more signal.
Dickkopf-related protein 1 (Homo sapiens), sequence (O94907 whole entry, looked up): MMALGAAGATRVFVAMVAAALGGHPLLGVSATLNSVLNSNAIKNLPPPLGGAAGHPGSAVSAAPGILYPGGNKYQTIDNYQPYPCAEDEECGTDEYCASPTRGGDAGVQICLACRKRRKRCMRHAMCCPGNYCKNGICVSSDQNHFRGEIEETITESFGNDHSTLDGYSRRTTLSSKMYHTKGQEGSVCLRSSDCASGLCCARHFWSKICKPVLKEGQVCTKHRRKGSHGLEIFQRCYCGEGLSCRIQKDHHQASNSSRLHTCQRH
Assay [20] has as its system Inhibin beta A chain (activin A). As to the kind of experiment: small molecules binding activin A – biochemical, small-molecule microarray, 635 nm fluorescence scan, primary screen (AID 1107).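 Also: mouse activin A protein probed at 4.33 µg/mL on printed slides; score merges bound-protein fluorescence near 667 nm with spot signal-to-noise.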 The note with it: INHBA, higher = more signal.

As for `COc1ccc(COC(=O)NN=C2C[C@@H](O)[C@@H](O)[C@@H]3[C@@H]4C(=O)N(Cc5ccccc5)C(=O)[C@@H]4CC[C@@H]23)cc1`, the composite z-score in [1] is 0.166; in [5], 0.105; in [7] it was -0.0873; in assay [8] it was 0.123; in [9] it was 0.724; in assay [10] it was -0.0868. Further, the composite z-score in assay [11] was 0.0233; in assay [12] it was -0.12; in assay [13] it was -0.249; in assay [15], 0.193; in [16] it was 0.256; in assay [17], 0.375. The composite z-score in assay [18] was 0.253; in [19], 0.227; in assay [20], -0.0039. For the same compound, the z-score in assay [2] is 0.712 (inactive); in assay [3] it was 0.304 (inactive); in assay [4], -0.0766 (inactive); in assay [6], 0.555 (inactive); in assay [14], -0.221 (inactive).

As for `CC(C)=CCCC(C)=CCON=C1C[C@@H](O)[C@@H](O)[C@@H]2[C@@H]3C(=O)N(C4CCCCC4)C(=O)[C@@H]3CC[C@H]12`, the composite z-score in [1] was 1.52; in assay [5], 0.341; in assay [7], -0.0575; in assay [8], 1.07; in assay [9], 0.789; in assay [10] it was 0.0065. Moreover, the composite z-score in [11] was 0.475; in assay [12], -0.107; in assay [13], -0.304; in [15], 0.785; in [16], 0.701; in assay [17], 0.513. Besides, the composite z-score in assay [18] came to 1.11; in [19], 0.873; in assay [20], 0.644. The z-score is 0.194 (inactive) in assay [2]; -0.312 (inactive) in assay [3]; -0.382 (inactive) in assay [4]; 0.474 (inactive) in assay [6]; -0.693 (inactive) in [14].

Take `CCOC(=O)[C@H](Cc1ccccc1)NC(=O)CCC1CC(OC(=O)NCc2ccc3c(c2)OCO3)CC2(CCCC(COC(=O)NCCOC)O2)O1` (stereo not given in full): the composite z-score in [1] was 1.56; in assay [5] it was 2.34; in assay [7] it was -0.166; in [8], 0.884; in assay [9], 1.05; in assay [10], 0.0059. In addition, the composite z-score in assay [11] is 0.857; in [12], -0.219; in assay [13] it was -0.49; in [15] it was 1.28; in assay [16], 1.2; in assay [17] it was 0.584. The figures for the composite z-score in [18], in assay [19] and in assay [20] were 1.01, 0.437 and -0.169, respectively. Also, the z-score in [2] is -0.439 (inactive); in assay [3], -0.25 (inactive); in [4] it was -0.364 (inactive); in assay [6], -0.141 (inactive); in assay [14], -0.991 (inactive).

Regarding `CCN1C(=O)[C@H]2[C@H]3[C@H](O)[C@H](O)CC(=NO[C@@H]4O[C@H](COC(C)=O)[C@@H](OC(C)=O)[C@H](OC(C)=O)[C@H]4OC(C)=O)[C@@H]3CC[C@H]2C1=O`, the composite z-score in assay [1] was found to be 1.29; in assay [5] it was 1.05; in [7] it was 0.015; in [8], 0.597; in [9], 1.03; in assay [10], 0.0091. The composite z-score was 0.579 in assay [11]; 0.0594 in [12]; -0.601 in assay [13]; 0.868 in [15]; 0.612 in assay [16]; 0.591 in assay [17]. Also, the values for the composite z-score in assay [18], in assay [19] and in [20] were 1.11, 0.735 and -0.371, respectively. Moreover, the z-score in assay [2] was 0.461 (inactive); in [3], 0.208 (inactive); in assay [4], 0.47 (inactive); in assay [6], 1.16 (inactive); in assay [14], 0.5 (inactive).

Turning to `CO[C@@H](C1CCCCC1)[C@@H](C)[C@H](OCc1cccc(Br)c1)[C@@H](C)CO`, the composite z-score in assay [1] is 0.0812; in [5], 0.366; in assay [7], -0.181; in [8], 0.307; in [9] it was 0.322; in assay [10] it was -0.0549. In addition, the composite z-score was -0.317 in assay [11]; -0.359 in assay [12]; -0.426 in assay [13]; 0.512 in assay [15]; -0.314 in assay [16]; 0.823 in [17]. Moreover, the composite z-score in assay [18] was found to be 0.171; in assay [19] it was 0.385; in assay [20], 0.247. Moreover, the z-score is -0.407 (inactive) in [2]; -16.4 (active) in [3]; -1.11 (inactive) in assay [4]; 0.114 (inactive) in [6]; 0.899 (inactive) in assay [14].
